Experimental data reported in PubChem BioAssay AID1159580 (chemical genetic matrix, 2015).
Out of some 5,500 compounds screened, about 2,000 (36%) were called active. Roughly 18% stayed inconclusive and do not appear here. Rule as the data show it: active = normalized growth mostly below about 0.91 (no sharp cut-off); inconclusive = no clear call, values can overlap the other calls; inactive = mostly above about 0.92. The list shows a part of the results.

Test: chemical genetic growth profiling, strain panel (AID 1159580);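 also: tested at 20 µM; growth read once vehicle control cultures reached saturation at 30 °C; 1 = growth at the plate median or of vehicle wells; lower values mean less growth of the strain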
Conditions: S. cerevisiae deletion strains, growth OD
[1] = locus YAL040C, strain CLN3, active compounds read low
[2] = locus YCL061C, strain MRC1 (second series), active compounds read low
[3] = locus YDR363W, strain ESC2, active compounds read low
[4] = locus YER002W, strain NOP16, active compounds read low
[5] = locus YMR307W, strain GAS1, active compounds read low
[6] = locus YNL175C, strain NOP13, active compounds read low
[7] = locus YNL197C, strain WHI3, active compounds read low
[8] = locus YNL224C, strain SQS1, active compounds read low
[9] = locus YOR083W, strain WHI5 (second series), active compounds read low
[10] = locus YPL055C, strain LGE1, active compounds read low
[11] = locus YGR229C, strain SMI1, active compounds read low
[12] = locus YJR075W, strain HOC1, active compounds read low
[13] = locus YNL128W, strain TEP1, active compounds read low
[14] = locus YNL153C, strain GIM3, active compounds read low
[15] = locus YPL241C, strain CIN2, active compounds read low

Measured: normalized growth

C=CCN1C[C@@H](C)N([C@H](c2ccc(C(=O)N(CC)CC)cc2)c2cccc(OC)c2)C[C@@H]1C
inactive: [1] 1.04 | [2] 1 | [3] 0.992 | [4] 0.999 | [5] 1.03 | [6] 0.995 | [7] 1.01 | [8] 1.02 | [9] 1.02 | [10] 1.01

CP(=O)(O)C1=CCNCC1
inactive: locus YAL013W, strain DEP1, active compounds read low 1.03 | [1] 1 | [2] 1 | [3] 0.997 | [4] 0.997 | [11] 1.02 | [12] 1.01 | [5] 1 | [13] 0.996 | [14] 0.999 | [6] 1.01 | [7] 1.02 | [8] 1.01 | locus YNL322C, strain KRE1, active compounds read low 1.01 | [9] 0.987 | [15] 1

O=c1onc2cnc3ccccc3n12
active: [14] 0.777 | [10] 0.801
inactive: [1] 0.984 | [2] 0.983 | [3] 0.893 | [4] 1 | [11] 0.939 | [12] 0.958 | [5] 0.977 | [13] 0.967 | [6] 0.999 | [7] 0.989 | [8] 0.987 | [9] 0.961 | [15] 0.999
